Experimental data as given in PubChem BioAssay AID1159580 (chemical genetic matrix, 2015).
Several values for one entry are separate records, joined by “and”; a condition that tells them apart may be missing. Equal entries are not always repeated. The whole screen tested about 5,500 compounds, of which about 2,000 (36%) were called active. About 18% were inconclusive and are not listed. Cut-off read from the data, not from the text of the source: active = normalized growth mostly below about 0.91 (no sharp cut-off); inconclusive = no clear call, values can overlap the other calls; inactive = mostly above about 0.92. This is one part of the list.

Test: chemical genetic growth profiling, strain panel (AID 1159580);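 note: tested at 20 µM; growth read once vehicle control cultures reached saturation at 30 °C; 1 = growth at the plate median or of vehicle wells; lower values mean less growth of the strain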
Conditions: S. cerevisiae deletion strains, growth OD

Measured: normalized growth

CC(=O)O[C@H]1CC[C@@]2(C)C(=CCC3C2CC[C@@]2(C)C3CC[C@@H]2C(C)CCCC(C)C)C1 (stereo partly drawn)
inactive: locus YAL021C, strain ccr4, hits give low values 1 | locus YAL026C, strain drs2, hits give low values 1 | locus YAL030W, strain snc1, hits give low values 0.985 | locus YBL061C, strain skt5, hits give low values 0.994 | locus YBR009C, strain hhf1, hits give low values 0.994 | locus YBR021W, strain FUR4, hits give low values 0.996 | locus YBR023C, strain chs3, hits give low values 0.998 | locus YBR171W, strain sec66, hits give low values 0.976 | locus YBR229C, strain ROT2, hits give low values 1.01 | locus YBR231C, strain swc5, hits give low values 0.988 | locus YBR279W, strain paf1, hits give low values 0.997 | locus YCL011C, strain gbp2, hits give low values 0.992 | locus YCL016C, strain dcc1, hits give low values 1.01 | locus YCL029C, strain bik1, hits give low values 1.02 | locus YCL061C, strain MRC1, hits give low values 0.988 | locus YCL069W, strain vba3, hits give low values 0.998 | locus YCR088W, strain abp1, hits give low values 0.988 | locus YDL005C, strain med2, hits give low values 0.981 | locus YDL035C, strain GPR1, hits give low values 1.03 | locus YDL040C, strain nat1, hits give low values 0.975 | locus YDL074C, strain BRE1, hits give low values 1.04 | locus YDL101C, strain DUN1, hits give low values 1.01 | locus YDL134C, strain PPH21, hits give low values 1.02 | locus YDL185W, strain tfp1, hits give low values 1.03 | locus YDL192W, strain arf1, hits give low values 1.05 | locus YDR001C, strain nth1, hits give low values 0.993 | locus YDR069C, strain doa4, hits give low values 0.987 | locus YDR101C, strain arx1, hits give low values 1.02 | locus YDR137W, strain rgp1, hits give low values 1.01 | locus YDR159W, strain sac3, hits give low values 0.993 | locus YDR162C, strain NBP2, hits give low values 1.02 | locus YDR195W, strain ref2 0.943 | locus YDR297W, strain sur2, hits give low values 0.99 | locus YDR318W, strain mcm21, hits give low values 1.03 | locus YDR334W, strain swr1, hits give low values 0.988 | locus YDR335W, strain msn5, hits give low values 1 | locus YDR388W, hits give low values 1.03 | locus YDR392W, strain spt3, hits give low values 0.958 | locus YDR502C, strain sam2, hits give low values 1.02 | locus YEL003W, strain gim4, hits give low values 0.988 | locus YEL037C, strain rad23, hits give low values 0.996 | locus YEL061C, strain CIN8 (second series), hits give low values 0.992 | locus YEL061C, strain CIN8, hits give low values 1.01 | locus YER015W, strain faa2, hits give low values 0.995 | locus YER016W, strain bim1, hits give low values 0.994 | locus YER110C, hits give low values 1.03 | locus YER111C, strain swi4, hits give low values 0.979 | locus YER155C, strain BEM2 (second series), hits give low values 0.97 | locus YER155C, strain BEM2, hits give low values 0.992 | locus YER167W, strain BCK2, hits give low values 1.02 | locus YFR010W, strain ubp6, hits give low values 0.986 | locus YGL078C, strain dbp3, hits give low values 1.02 | locus YGL086W, strain mad1, hits give low values 1.01 | locus YGL167C, strain pmr1, hits give low values 0.989 | locus YGL173C, strain kem1, hits give low values 0.99 | locus YGL227W, strain vid30, hits give low values 0.978 | locus YGL240W, strain doc1, hits give low values 0.969 | locus YGL248W, strain PDE1, hits give low values 1.02 | locus YGL253W, strain hxk2, hits give low values 0.995 | locus YGR078C, strain PAC10, hits give low values 1.03 | locus YGR135W, strain pre9, hits give low values 1.02 | locus YGR252W, strain gcn5, hits give low values 1.03 | locus YHR013C, strain ard1, hits give low values 0.997 | locus YHR027C, strain rpn1, hits give low values 0.997 | locus YHR030C, strain SLT2, hits give low values 1.01 and 0.967 | locus YHR079C, strain IRE1 (second series), hits give low values 1.02 | locus YHR079C, strain IRE1, hits give low values 0.974 | locus YHR094C, strain hxt1, hits give low values 1.01 | locus YHR129C, strain ARP1, hits give low values 1.02 | locus YHR142W, strain chs7, hits give low values 1.01 | locus YHR200W, strain rpn10, hits give low values 1.03 | locus YIL066C, strain RNR3, hits give low values 1.04 | locus YIL073C, strain SPO22, hits give low values 1.1 | locus YIL125W, strain kgd1, hits give low values 1.01 | locus YIR030C, strain dcg1, hits give low values 1.02 | locus YJL092W, strain hpr5, hits give low values 0.998 | locus YJL095W, strain BCK1 (second series), hits give low values 1.01 | locus YJL095W, strain BCK1, hits give low values 1.03 and 0.973 | locus YJL115W, strain asf1, hits give low values 1 | locus YJL129C, strain trk1, hits give low values 0.998 | locus YJL134W, strain LCB3, hits give low values 1.01 | locus YJL154C, strain vps35, hits give low values 1 | locus YJL164C, strain tpk1, hits give low values 1.01 | locus YJL166W, strain qcr8, hits give low values 0.993 | locus YJL168C, strain set2, hits give low values 1.02 | locus YJL187C, strain SWE1 (second series), hits give low values 1.02 | locus YJL187C, strain SWE1, hits give low values 0.997 | locus YJR043C, strain POL32, hits give low values 1.03
